Compounds with a hit are over-represented: about 6.8% of the library has one in this group of screens.
MCF10A rerep = DNA re-replication induction in MCF 10a cells | Potency, µM (highest dose often 46.1 µM), without a hit: top-dose activity, positive = re-replication, most hits filed as activators | hit rate 2.9% among 350,000 | MCF 10A DNA re-replication, Hoechst nuclear intensity, 48 h; note: % of control where 0% means no effect; nearly all actives have a fitted effect of over 50% in size
SW480 rereplic = inducers of DNA re-replication in SW480 colon cancer cells | SW480 DNA re-replication, Hoechst DNA content imaging, 48 h | Potency, µM (top dose mostly 46.1 µM), inactives show at the top dose re-replication activation, most hits filed as activators | hit rate 1.8% among 340,000 | AID 624297; note: % of control where 0% means no effect; nearly all actives have a fitted effect of over 55% in size
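Image-based read-out: total Hoechst fluorescence of nuclei (405 nm excitation, 500-530 nm emission), with hits raising the fraction of high-intensity nuclei. SW480 colon cells incubated 48 hr with compounds at 37 C.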
PTAP TSG101 blk = blocks PTAP/TSG101 interaction to inhibit HIV-1 budding; Q99816; Fluorescence polarization, FITC-PTAP peptide / Tsg101 binding; Potency, µM (highest dose often 115 µM), for inactives: at the highest dose activity change, negative = inhibition, most hits filed as inhibitors; 340,000 tested, under 10 active; AID 493005; active = well fitted inhibition curve with a large enough effect in the main read-out, with a control signal flat, not every such curve was filed as active; inconclusive = small, poorly fitted or top-dose-only effect, or effect the other way, or a change in a side signal; inactive = no such curve, though single readings can be large or run the other way; note: % of control where 0% means no effect
Target sequence (Q99816 whole entry, looked up): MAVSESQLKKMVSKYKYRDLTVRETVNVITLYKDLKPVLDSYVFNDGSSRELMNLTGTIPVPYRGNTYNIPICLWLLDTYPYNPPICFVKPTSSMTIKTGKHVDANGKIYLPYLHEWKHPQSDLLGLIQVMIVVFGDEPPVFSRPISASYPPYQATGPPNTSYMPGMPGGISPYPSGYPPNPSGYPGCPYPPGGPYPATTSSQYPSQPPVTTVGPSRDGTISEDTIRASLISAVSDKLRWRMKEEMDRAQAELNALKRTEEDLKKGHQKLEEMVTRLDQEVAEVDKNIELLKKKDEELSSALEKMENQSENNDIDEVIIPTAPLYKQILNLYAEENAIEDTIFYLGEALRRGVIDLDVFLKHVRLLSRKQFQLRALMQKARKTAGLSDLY
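FP read-out: FITC-PTAP peptide, 50 nM final, binding Tsg101 binding domain, 10 uM final; 20 min, r.t.; 10 mM HEPES pH 7.5, 0.15 M NaCl, 0.01% Tween 20, 3 mM EDTA, 0.1 mM TCEP.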
KB-V1 cytotox = KB-V1 MDR subline cytotoxicity. Potency, µM (highest dose often 46.1 µM), most hits filed as cytotoxic. KB-V1 MDR cells viability, CellTiter-Glo, 72 h. AID 1347076. hit rate 3.4% among 400,000; note: % is set by controls: 0 for no effect and ±100 for the full control effect; nearly all actives have a fitted effect of over 60% in size
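Drug-selected KB-V1 cells, grown in DMEM lacking phenol red with 10% FBS, receive compound titrations; after three days at 37 degrees C, surviving cell ATP is quantified by CellTiter-Glo luminescence and responses normalized and curve-fitted.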
KB-3-1 cytotox = KB-3-1 parental cell cytotoxicity; KB-3-1 viability, CellTiter-Glo ATP luminescence, 72 h; Potency, µM (doses to about 46.1 µM), most hits filed as cytotoxic; hit rate 1.4% among 400,000; note: % is set by controls: 0 for no effect and ±100 for the full control effect; nearly all actives have a fitted effect of over 60% in size
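Multi-concentration cytotoxicity screen in KB-3-1 cells grown in DMEM lacking phenol red with 10% FBS. After 72 h at 37 °C with compound, ATP-dependent luminescence was recorded.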
PINK1 modulator = PINK1 expression modulation; PINK1 immunofluorescence, high-content cytometry, 24 h; Potency, µM (top dose mostly 76.6 µM), for inactives: at the highest dose activation (PINK1 increase), most hits filed as activators; hit rate 0.2% among 410,000; active = well fitted activation curve with a large enough effect; inconclusive = small, poorly fitted or top-dose-only effect; cell line not stated here; note: % of control where 0% means no effect; nearly all actives have a fitted effect of over 65% in size
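PINK1 protein, normally rapidly degraded, was detected by immunofluorescence after 24 hour compound treatment of a stable cell line. Titration data (5 concentrations) came from laser-scanning cytometry, with CCCP-treated wells as controls.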
Active calls of the source: *; i = inactive; ? = inconclusive; . = not tested or not shown; [ ] = remark or other dose. Unless noted, calls come from the whole dose curve; as a rule, active = well fitted curve in the direction sought with a large enough effect; inconclusive = small, poorly fitted or top-dose-only effect, or another doubt; inactive = no such curve, though single readings can be large; an effect the other way counts as inactive or inconclusive. Potency is the fitted concentration of half-maximal effect.

SMILES | MCF10A rerep | SW480 rereplic | PTAP TSG101 blk | KB-V1 cytotox | KB-3-1 cytotox | PINK1 modulator
Cc1cc(C)cc(N(CCC(=O)Nc2nnc(C3CC3)s2)S(=O)(=O)c2ccc(Cl)cc2)c1 | ? | 23µM* | -3% | 8.2µM* | ? | 3%
Cc1ccccc1-c1csc(C(C)(O)c2ccccc2)n1 (centres undefined) | . | . | . | i | i | 10%
CC1CCN(S(=O)(=O)c2cc(C(=O)N3CCN(c4cccc(Cl)c4)CC3)n(C)c2)CC1 | . | . | . | i | 16µM* | 1%
Cc1ccc(-c2c(C)n3c4c(=O)n(C)c(=O)n(C)c4nc3n2CCO)cc1 | . | . | . | i | 2.1µM* | -1%
C/C(=N\NC(=O)CCc1ccccc1)C1C(=O)c2ccccc2C1=O | 18% | ? | 1% | 9.2µM* | ? | 0%
O=C(NNC(=O)c1ccccc1O)c1ccc(S(=O)(=O)Nc2ccccc2)cc1 | 0% | 11µM* | -3% | ? | ? | 1%
Cc1cccc(-n2c(-c3csc4ccccc34)n[nH]c2=S)c1 | 28% | -1% | -5% | i | i | 0%
COc1cccc(C(=O)NCC2Cc3c(F)ccc(-c4ncccn4)c3O2)c1OC (centres undefined) | . | . | . | . | . | 0%
Cc1cc(C(=O)N/N=C/c2cccn2C)no1 | 3% | -3% | -2% | i | i | 1%
CCn1c(COc2cccc(OC)c2)nnc1SCC(=O)Nc1cc(OC)ccc1OC | 5% | -7% | -6% | ? | i | -3%[38.3 µM]
CC/C=C1/N=C2C(=O)N(C)C(=O)N=C2N(C)N1 | . | . | . | i | 18µM* | 1%
NC(=O)c1sc2nc(-c3ccccc3)ccc2c1N | 5% | ? | 0% | 5.8µM* | ? | -1%
CCc1ccc(/C=C/C(=O)c2ccc(S(=O)(=O)N(C)C)cc2)cc1 | 29% | ? | 0% | 21µM* | i | 9%
COc1ccc(CCc2ccc3ccccc3n2)cc1 | 18µM* | -2% | -4% | i | i | 0%
COc1cccc(CNC(=O)Cc2c(C)c3c(cc(C)c4c(C)coc43)oc2=O)c1 | . | . | . | . | . | -1%
O=C(CCl)Nc1cccc(Oc2cnccn2)c1 | ? | 51% | -1% | ? | 21µM* | 12%
N#C/C(=C/c1ccc(-c2ccc([N+](=O)[O-])cc2)o1)c1nnc(N2CCOCC2)n1-c1ccccc1 | -18% | 1% | 0% | . | . | 12%
CCOC(=O)Nc1ccc2c(CNC(C)c3ccccc3OC)cc(=O)oc2c1 (centres undefined) | 18µM* | 24% | 1% | i | i | 2%
COc1cc(/C=C/c2ccc3c(Br)cc(Br)c(O)c3n2)ccc1O | 13µM* | ? | -3% | i | ? | ?
O=C(Nc1cccc(Cl)c1)c1ccc2c(c1)CCN2S(=O)(=O)c1ccccc1 | . | . | . | i | i | 0%
COC(=O)C(=Cc1ccccc1[N+](=O)[O-])C(=O)OC | 23µM* | ? | -6% | i | i | -1%
CCn1ccc2cc(S(=O)(=O)N3CCC(C(=O)NCc4cccc(Cl)c4)CC3)ccc21 | . | . | . | i | i | 1%
CCn1cc(C(=O)O)c(=O)c2cc(F)c(N3CCN(C(=O)Nc4ccccc4)CC3)cc21 | 13% | 0% | -7% | i | i | -2%[38.3 µM]
O=c1cc(C(F)(F)F)oc2c1ccc1ccccc12 | -1% | -4% | -5% | i | i | -3%
Cc1cc(C)c(-c2csc(Cc3nc(-c4cc5ccccc5oc4=O)cs3)n2)cc1C | 14% | 8% | 1% | ? | 23µM* | 11%
SMILES | MCF10A rerep | SW480 rereplic | PTAP TSG101 blk | KB-V1 cytotox | KB-3-1 cytotox | PINK1 modulator
CC1=C(C(=O)Nc2ccc(C)cc2C)C(C(C)C)n2nc(SCc3ccccc3Cl)nc2N1 (centres undefined) | . | . | . | i | i | 2%
O=C(N/N=C/c1cnc(N2CCCCC2)s1)c1ccc(C(F)(F)F)cc1 | -5% | ? | 0% | ? | i | 7.1µM*
CC(=O)c1ccc(NC(=O)C2CCCN(S(=O)(=O)c3cn(C)cn3)C2)cc1 (centres undefined) | . | . | . | . | . | 0%
Cc1ccc(C2=N/C(=C\c3ccc(F)cc3)C(=O)N2)cc1 | ? | 15µM* | -2% | i | i | 3%
O=C(N/N=C1\CCCc2ccccc21)c1ccccc1Cl | 5% | 0% | -10% | i | i | 1%
CCS(=O)(=O)N1CC(=O)N(c2ccc(Cl)cc2)C(C)(C(=O)NC2CCCCC2)C1 (centres undefined) | . | . | . | i | i | -1%
OCCN1CCN(Cc2ccc3c(c2)CN(Cc2ccc4ccccc4c2)CCO3)CC1 | . | . | . | . | . | -1%
NS(=O)(=O)c1ccc(Oc2ccc(S(N)(=O)=O)cc2)cc1 | -24% | -4% | 1% | i | i | 1%
Cc1cccc(NS(=O)(=O)c2ccc3c(c2)OCC(C(=O)N2CCCC2)O3)c1C (centres undefined) | . | . | . | i | i | 1%
Cc1cc(/C=C/c2ccccc2)nc2ccccc12 | . | . | . | ? | i | .
Cc1ccc(-n2nnnc2SCC(=O)Nc2cccnc2Cl)cc1 | 23% | ? | -5% | i | i | 10%
N#Cc1ccccc1Cn1c(=O)n(-c2cccc(C(F)(F)F)c2)c(=O)c2sccc21 | . | . | . | . | . | -1%
Cc1cc(C)n(CC(=O)N/N=C/c2cccs2)n1 | 12% | -1% | -1% | i | i | -1%
COc1ccccc1CN(C)C(=O)C(c1ccccc1)c1ccccc1 | ? | ? | -4% | 21µM* | ? | 2%
CCc1ccc(Cn2c(CNS(=O)(=O)c3ccc(Cl)s3)nc3cccnc32)cc1 | . | . | . | . | . | 4%
CCCCc1c(-c2ccc(F)cc2)ncn1CCc1ccccc1OC | . | . | . | 12µM* | ? | ?
COC(=O)c1cc(CNC(=O)c2ccncc2)cc(NC(=O)c2ccccc2Cl)c1 | . | . | . | . | . | 0%
O=C1c2ccccc2C(=O)N1c1ccc(O)cc1 | . | . | . | i | i | -1%
COc1cc2ccccc2cc1C(=O)Nc1ccc2oc(-c3ccccc3)nc2c1 | . | . | . | i | i | 3%

Source: PubChem BioAssay (National Center for Advancing Translational Sciences (NCATS))
